Results reported in PubChem BioAssay (Tox21).
Inconclusive results are not listed. Entries that show only a call come without a potency. Unmarked numbers belong to inactive results. The source made the active and inactive calls. Calls come from the whole dose curve.

Assay: qHTS assay to identify small molecule agonists of the progesterone receptor (PR) signaling pathway - cell viability counter screen (AID 1346799); note: nearly all actives have a fitted effect of over 45% in size
Details: PR-UAS-bla HEK293T viability, CellTiter-Glo luminescence, 16 h; series mostly up to 92.4 µM; activity change, negative = cytotoxicity: at the top concentration
Text: National Center for Advancing Translational Sciences [NCATS]
NIH Chemical Genomics Center [NCGC]
U.S. Environmental Protection Agency [EPA]
National Institutes of Environmental Health Sciences [NIEHS]
National Toxicology Program [NTP]
U.S. Food and Drug Administration [FDA]
Progesterone receptor (PR), a nuclear hormone receptor, plays an important role in development, metabolic homeostasis and reproduction. It is activated by the steroid hormone progesterone. Endocrine disrupting chemicals (EDCs) and their interactions with steroid hormone receptors like PR causes disruption of normal endocrine function. To identify the compounds that stimulate PR signaling, a PR-UAS-bla GripTite cell line i.e. PR-UAS-bla HEK293T (Invitrogen, Carlsbad, CA, USA) containing a beta-lactamase reporter gene under the control of an UAS response element was used to screen Tox21 10K compound library. The cytotoxicity of the Tox21 compound library against the PR-bla cell line was tested in parallel by measuring the cell viability using CellTiter-Glo assay in the same wells.
Tox21 Assay Protocol Summary:
PR-UAS-bla HEK293T cells were dispensed at 3,000 cells/5 uL of assay medium containing 2% charcoal stripped FBS per well into black wall/clear-bottom 1536-well plates using a Multidrop Combi (ThermoFisher Scientific, Waltham, MA) dispenser. After the assay plates were incubated at a 37C and 5% CO2 for 6 hr, 23 nL of compounds dissolved in DMSO, positive controls or DMSO only was transferred to the assay plate by a Pintool station (Kalypsys, San Diego, CA). The plates were incubated at 37C and 5% CO2 for 16 hr. Then 1 uL of LiveBLAzer B/G FRET substrate was added using a Flying Reagent Dispenser (FRD, Aurora Discovery, San Diego, CA), the plates were incubated at room temperature for 2 hours, and fluorescence intensity was measured by an Envision plate reader (PerkinElmer, Shelton, CT). For cell viability readout that measures cytotoxicity, 4 uL/well of CellTiter-Glo reagent was added into the assay plates using a FRD. After 30 min incubation at room temperature, the luminescence intensity in the plates was measured using a ViewLux (PerkinElmer) plate reader.

SMILES	Potency	activity change, negative = cytotoxicity
CCCCOCCOCCSC#N	inactive	–
CCCCNC(=O)NS(=O)(=O)c1ccc(N)cc1	–	-2.38%
CO[C@H]1C=CO[C@@]2(C)Oc3c(C)c(O)c4c(O)c(c(/C=N/N5CCN(C)CC5)c(O)c4c3C2=O)NC(=O)/C(C)=C\C=C[C@H](C)[C@H](O)[C@@H](C)[C@@H](O)[C@@H](C)[C@H](OC(C)=O)[C@@H]1C	inactive	–
CN(C)Cc1cc(CN(C)C)c(O)c(CN(C)C)c1	inactive	–
Cc1c(N(C)CS(=O)(=O)O)c(=O)n(-c2ccccc2)n1C	inactive	–
CC(C)=CCC/C(C)=C/CO	inactive	–
CC(=O)/C=C/C1=C(C)CCCC1(C)C	inactive	–
CC(C)CC(C)CC(O)CC(C)C (stereo not given)	inactive	–
O=c1cc[nH]c(=O)[nH]1	inactive	–
CN/C(=C\[N+](=O)[O-])NCCSCc1ccc(CN(C)C)o1	inactive	–
Cc1cnc(NC(=O)C2=C(O)c3ccccc3S(=O)(=O)N2C)s1	inactive	–
OCCCc1ccccc1	–	7.5% [at 42.5 µM]
COC(=O)C1CCC(C(=O)OC)CC1 (stereo not given)	inactive	–
OC[C@@H](O)[C@@H](O)[C@H](O)[C@H](O)CO	inactive	–
C1CNCCN1	inactive	–
CC(C)Cc1ccc(C(C)C(=O)O)cc1 (stereo not given)	inactive	–
COC(=O)c1ccc(C=O)cc1	inactive	–
CCn1cc(C(=O)O)c(=O)c2ccc(C)nc21	inactive	–
COc1ccccc1NC(=O)CC(C)=O	–	-14.6%
NC(=O)N1c2ccccc2C=Cc2ccccc21	inactive	–

SMILES	Potency	activity change, negative = cytotoxicity
CC(O)COc1ccccc1 (stereo not given)	inactive	–
Cc1cccc2ccccc12	inactive	–
C=C(C)OC(C)=O	inactive	–
CC1=C(/C=C/C(C)=C/C=C/C(C)=C/C(=O)O)C(C)(C)CCC1	–	-22.2%
Oc1cccc(O)c1	inactive	–
NCCNc1cccc2ccccc12	inactive	–
CC(C)(C)NCC(O)c1ccc(O)c(CO)c1 (stereo not given)	inactive	–
CCOC(=O)C(C)(C)Oc1ccc(Cl)cc1	inactive	–
COc1ccccc1O	inactive	–
CC(=O)Oc1ccccc1C(=O)O	inactive	–
O=C(OCc1ccccc1)c1ccccc1	inactive	–
CCCCCCCCCCCCCCCCCC(=O)OCC(O)CO (stereo not given)	inactive	–
Cc1ccc(O)c(-n2nc3ccccc3n2)c1	inactive	–
C[C@]12C=CC(=O)C=C1CC[C@@H]1[C@@H]2C(=O)C[C@@]2(C)[C@H]1CC[C@]2(O)C(=O)CO	inactive	–
CC(=O)OC/C=C(C)/C=C/C=C(C)/C=C/C1=C(C)CCCC1(C)C	inactive	–
NC(=O)c1ccc([N+](=O)[O-])cc1Cl	inactive	–
COc1ccc(O)cc1	inactive	–
CCCCCCCCCCCCCC(=O)OC(C)C	inactive	–
NC(=O)NO	inactive	–
Nc1ccc(N=Nc2ccccc2)c(N)n1	inactive	–
